Screens (PubChem)
ALOX15B inhib: qHTS Assay for Inhibitors of 15-hLO-2 (15-human lipoxygenase 2) | Potency, µM (doses to about 57.1 µM), for inactives: top-dose activity change, negative = inhibition, actives largely listed as inhibitors | purified 15hLO-2, xylenol orange hydroperoxide absorbance | 110,000 compounds, 0.56% hits; note: potency is the fitted concentration of half-maximal effect; nearly all actives have a fitted effect of over 60% in size
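Enzyme 50 nM, AA 45 uM, 25 mM Hepes pH 7.5 + 0.01% Triton X-100; cpd preinc 15 min RT, rxn 90 min RT; stop/detect with 200 uM XO + 300 uM Fe(II) in 50 mM H2SO4, 30 min; A573/A405.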
12-hLO inh: qHTS Assay for Inhibitors of 12-hLO (12-human lipoxygenase) | Polyunsaturated fatty acid lipoxygenase ALOX12 (Homo sapiens), P18054 | purified 12-hLO, xylenol orange hydroperoxide absorbance | Potency, µM (highest dose often 57.1 µM), inactives show at the top dose activity change, negative = inhibition, hits mostly inhibitors | 150,000 compounds, 0.12% hits; note: potency is the fitted concentration of half-maximal effect; nearly all actives have a fitted effect of over 55% in size
Target sequence (P18054 whole entry, looked up): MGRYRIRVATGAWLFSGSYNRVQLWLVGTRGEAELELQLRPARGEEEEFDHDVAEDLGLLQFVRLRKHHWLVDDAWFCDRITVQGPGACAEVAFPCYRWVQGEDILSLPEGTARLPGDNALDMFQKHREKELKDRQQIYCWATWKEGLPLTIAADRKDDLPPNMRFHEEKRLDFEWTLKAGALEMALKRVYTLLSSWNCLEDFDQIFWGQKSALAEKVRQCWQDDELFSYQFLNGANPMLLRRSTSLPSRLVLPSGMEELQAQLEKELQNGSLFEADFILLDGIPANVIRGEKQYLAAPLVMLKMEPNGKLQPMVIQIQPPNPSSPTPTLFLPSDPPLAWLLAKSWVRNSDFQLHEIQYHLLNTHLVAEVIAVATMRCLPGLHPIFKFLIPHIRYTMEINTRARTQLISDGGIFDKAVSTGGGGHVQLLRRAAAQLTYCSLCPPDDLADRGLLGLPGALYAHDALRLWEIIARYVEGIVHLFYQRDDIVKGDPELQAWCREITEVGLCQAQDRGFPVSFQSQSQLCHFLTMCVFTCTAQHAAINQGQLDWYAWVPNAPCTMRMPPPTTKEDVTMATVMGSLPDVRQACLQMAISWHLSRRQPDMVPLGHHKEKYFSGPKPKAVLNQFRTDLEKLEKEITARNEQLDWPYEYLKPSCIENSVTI
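150 nM 12hLO, 25 mM Hepes pH 7.0 + 0.01% Triton X-100; cpd preinc 15 min RT; 40 uM arachidonic acid, 30 min RT; Fe-XO 30 min; A573/A405 ratio as read-out.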
IMPase cell inh: qHTS Assay for Identifying the Cell-Membrane Permeable IMPase Inhibitors | Inositol monophosphatase 1 (Rattus norvegicus), P97697 | CHO-M1 cells, IP1 accumulation, HTRF TR-FRET ratio | inhibition (IP1 accumulation), % at 46.1 µM | 120,000 tested, under 10 active | AID 901, 2007; active = well fitted curve in the direction sought with a large enough effect in the signal ratio, not every such curve was filed as active; inconclusive = small, poorly fitted or top-dose-only effect, or a change in a side signal; inactive = no such curve, though single readings can be large or run the other way; the % refers to the signal ratio;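 note: cells stimulated with carbachol in lithium chloride buffer; plate controls were DMSO basal wells for no effect and reference inhibitor wells for full effect; higher means more IMPase inhibition seen as more IP1 and lower FRET ratio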
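Carbachol-driven Gq signalling in CHO-M1 cells (2000/well) generates IP1. Compounds that block IMPase raise IP1 and so reduce the FRET signal from Eu-anti-IP1 and d2-IP1 after a 10 min room-temperature lysis.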
An asterisk follows results filed as active; ? = inconclusive; . = no result shown; [ ] = another dose, or the depositor's remark. The entries come from a sample that favours hits as a whole. Unless noted, calls come from the whole dose curve; as a rule, active = well fitted curve in the direction sought with a large enough effect; inconclusive = small, poorly fitted or top-dose-only effect, or another doubt; inactive = no such curve, though single readings can be large; an effect the other way counts as inactive or inconclusive. Unless noted, % is set by controls: 0 for no effect and ±100 for the full control effect.

SMILES | ALOX15B inhib | 12-hLO inh | IMPase cell inh
Cc1ccc(C)c(OCCCN2CCCC2)c1 | 4%[2.29 µM] | 1% | 9
N#C/C(=C/c1ccc(N2CCCCC2)cc1)c1cccc(F)c1 | . | 2% | 13
COc1ccc(-c2noc(-c3ccc(Cl)cc3[N+](=O)[O-])n2)cc1OC | . | 5% | .
COc1cc(N=c2ssnc2Cl)cc(OC)c1 | ? | 10µM* | -6
N#Cc1cc2c([nH]c1=S)CCCCCC2 | 25µM* | ? | -3
CC1=NOC(=O)/C1=C/c1ccc(-c2ccc(Cl)cc2)o1 | 7.9µM* | ? | 2
CC(C)CNS(=O)(=O)c1ccc(C(=O)Nc2ccc3c(c2)OCCO3)cc1 | 0% | -7% | 0
CC(=NC1CCCCC1)C1=C(O)c2ccccc2C1=O | 16µM* | -10% | 2
Cc1nc(-c2ccccc2)sc1C(N)=O | 0% | -2% | 4
S=C(Nc1ccccc1)Nc1nc2ccccc2n1CCOc1ccccc1 | ? | 20µM* | 5
CCc1cccc(NC(=O)CSCc2cc(=O)[nH][nH]2)c1 | 10% | 1% | 5
OCc1ccccc1N=c1ssnc1Cl | ? | -11% | 3
Cc1cc(C)cc(NC(=O)CN2CCC(NC(=O)Cc3ccccc3)CC2)c1 | 12% | 0% | -3
N#Cc1cccc(NC(=O)CSc2ccc3c4c(cccc24)C(=O)c2ccccc2-3)c1 | 13µM* | -2% | -21
COc1ccc(NC(=O)COC(=O)[C@@H]2CCCN2C(=O)c2cccs2)cc1 | -6% | 4% | 4
O=C1C(=O)N(Cc2cccc([N+](=O)[O-])c2)c2ccccc21 | . | 1% | .
COc1ccc(N=CC2=C(O)c3ccccc3C2=O)c(OC)c1 | -28% | -6% | 3
CCNc1ncc2nc(-c3cc(F)cc(F)c3)c(=O)n(-c3ccccc3)c2n1 | -2% | -9% | .
CCc1cccc(NC(=O)CSC2=NS(=O)(=O)c3ccccc32)c1 | 5µM* | 0% | 2
O=C(O)c1c(Cl)c(Cl)c(Cl)c(Cl)c1-c1c2cc(I)c(=O)c(I)c-2oc2c(I)c(O)c(I)cc12 | 7.9µM* | ? | .
COc1ccc(OC)c(S(=O)(=O)Nc2ccc(O)c3ccccc23)c1 | 16µM* | -18% | 14
CC(=O)Nc1nc2ccccc2n1CCOc1ccccc1 | 6% | -3% | 8
CC1CCC/C(=N\Nc2ccc(Cl)c(C(=O)O)c2)C1 (configuration not stated) | . | -7% | .
CCOC(=O)c1[nH]c(C)c(C(=O)NCCN2CCOCC2)c1C | 1% | 0% | -1
N#Cc1cccc(NC(=O)CSc2ccccc2)c1 | -2% | -12% | 3
SMILES | ALOX15B inhib | 12-hLO inh | IMPase cell inh
Oc1c(Cl)cc(Cl)cc1Sc1cc(Cl)cc(Cl)c1O | 6.3µM* | ? | .
Cc1ccc(/C(C#N)=C\c2ccc(N3CCOCC3)o2)cc1 | 13µM* | -24% | 4
Cc1ccc(S(=O)(=O)/N=C(/Nc2c(C)n(C)n(-c3ccccc3)c2=O)c2ccc(Cl)cc2)cc1 | 7% | -3% | -5
N#C/C(=C\c1ccc(O)c(O)c1)C(=O)c1ccc(O)c(O)c1 | -29% | ? | ?
CCCCCCc1cc2cc(-c3nnc(-c4ccccc4O)o3)c(=O)oc2cc1O | 25µM* | -16% | -4
Cc1ccc(S(=O)(=O)c2c(N)n(/N=C/c3ccco3)c3nc4ccccc4nc23)cc1C | 13µM* | ? | -12
CCCCCCc1c(O)c2ccccc2[nH]c1=O | -7%[11.4 µM] | 6% | -1[1.84 µM]
Oc1c(Cl)cc(Cl)cc1C(C#Cc1ccccc1)N1CCOCC1 (configuration not stated) | -13%[11.4 µM] | -4% | -3[1.84 µM]
O=C1C(=O)N(Cc2ccc(Cl)c(Cl)c2)c2ccccc21 | 7.9µM* | ? | 3
CCC1=NNc2cccc3c(OC)ccc1c23 | 5µM* | -5% | 13
CSC(=NC1CCCCC1)NS(=O)(=O)c1ccccc1 | 1% | 7% | 8
CCn1nc(C(=O)NCCc2ccc(S(N)(=O)=O)cc2)c2ccccc2c1=O | 6% | -2% | 7
CCCCCCCCCCCC1=C(O)C(=O)C=C(O)C1=O | 32µM* | 8.9µM* | 25
c1cc(NC2CC2)nc(-c2ccoc2)n1 | 7% | . | .
COc1ccc(NC(=O)CSc2nc3ccccc3c3nc4ccccc4n23)cc1 | . | -1% | .
Cc1ccccc1NC(=S)NCc1ccc2[nH]c3c(c2c1)CCCC3 | . | 14µM* | .
CCn1c(=O)c(C(C)=O)nc2ccccc21 | -6% | -7% | -11
CCOC(=O)c1c(N)sc(C(O)(C(F)(F)F)C(F)(F)F)c1-c1ccccc1 | 6% | -5% | -1
CCCCC1OC23CCCCC2C(C#N)(C(=N)O3)C1(C#N)C#N (configuration not stated) | 7% | -9% | 17
COc1ccc(OC)c(S(=O)(=O)Nc2ccc(Oc3ccccc3)cc2)c1 | -7% | ? | 1
O=C1CC(c2nc3ccccc3[nH]2)CN1c1ccccc1 (configuration not stated) | 0% | 6% | 1
Cc1ccc(C)c(NC(=S)NNC(=O)c2ccco2)c1 | 5% | 1% | -8
COc1ccc2c3c(cccc13)C(=O)N(O)C2=O | . | -2% | .
N#C/C(=C\c1c[nH]c2ccccc12)C(=O)c1ccc(O)c(O)c1 | -29% | 4µM* | 10
Cc1csc(SC(C)C(=O)Nc2ccc(Cl)cn2)n1 (configuration not stated) | -4% | -3% | -1
SMILES | ALOX15B inhib | 12-hLO inh | IMPase cell inh
Cc1cccc(S(=O)(=O)c2c(N)n(/N=C/c3ccco3)c3nc4ccccc4nc23)c1 | ? | ? | -9
Cc1ccnc(NS(=O)(=O)c2cnc(Cl)c(Br)c2)c1 | . | -2% | 0
CCOC(=O)c1c(-c2ccc(C)o2)csc1NC(=S)NC(=O)N(C)C | 25µM* | ? | -7
Cc1cc(C)c(NC(=O)OCCN2CCOCC2)c(C)c1 | 1% | -3% | -2
COC(=O)Nc1ccccc1C(=O)N1CCC(O)(c2ccc(Cl)cc2)CC1 | . | 4% | .
O=C(COC(=O)c1cc(Cl)ccc1[N+](=O)[O-])Nc1cccc2ccccc12 | . | 3% | .
Cc1ccc2c(c1)OC(=O)CC2c1ccccc1 (configuration not stated) | -4% | -1% | 2
CCOC(=O)c1[nH]c(CSc2nnc(-c3ccc(OC)cc3)o2)c(C(=O)OCC)c1C | -8% | -7% | -1
COC(=O)/C=c1\sc2n(c1=O)C(C)=CC(C)(C)N=2 | -3% | -5% | -10
Oc1ccc(/C=C\c2cc(O)cc(O)c2)cc1 | -14% | -15% | 7
Cc1ccc2nc(/C(C#N)=C\c3ccc(N4CCOCC4)o3)[nH]c2c1 | . | -29% | 2
COc1ccccc1NC(=O)CC(=O)CSc1nnc(-c2ccc(C)cc2)n1C | -9% | -7% | -1
